# Screens: PubChem BioAssay, SRMLSC
# A selection: hits, their analogues and other compounds. The true share with any hit is near 6.5%.
# DPM-DC inhibit = blocks S. pneumoniae diphosphomevalonate decarboxylase; purified DPM-DC, PK/LDH coupled NADH fluorescence; calls only at 10 µM; 65,000 compounds, 0.49% hits; AID 556;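 active means the 320 compounds with the highest percent inhibition in the single-dose primary screen, excluding strongly autofluorescent ones, cut at about 32% in these data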;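 further: kinetic rate of NADH fluorescence loss reporting ADP formed by the decarboxylase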
# Spn PMK inh = inhibitors of Streptococcus pneumoniae phosphomevalonate kinase; purified PMK, PK/LDH-coupled NADH absorbance 340 nm; inhibition, % at 10 µM; 65,000 compounds, 0.49% hits;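 active means top-ranked compounds by inhibition in the single 10 µM screen, taking a fixed number of the strongest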;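 further: 0% = full reaction with DMSO carrier and 100% = background rate without enzyme reaction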
# Autofluor 339 = intrinsic fluorescence of library compounds, ex339/em460 – biochemical, MLSMR library, data from DPM-DC assay, artefact control, profiling panel | 65,000 compounds, 5.5% hits | fluorescence fold increase at 10 µM | compound autofluorescence, ex339/em460 nm, NADH buffer; stronger effect = higher value; 1 = no-compound wells, NADH background;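 active means at 10 µM, mean starting fluorescence two-fold or more over control wells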;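 further: signal is the first read of a kinetic run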
# NADH coupling = inhibition of NAD/NADH coupling enzymes, library profiling; coupled PK/LDH NADH assays, four targets; IC50, µM (doses to about 10 µM), inactives show at the top dose inhibition; 65,000 compounds, 0.02% hits; AID 774;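 active means single-dose screening hits from any of four coupled enzyme assays that gave an IC50 when retested across doses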;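 further: the DPM-DC format reads NADH fluorescence rather than 340 nm absorbance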
# Abs 340nm = compound absorbs light at 340 nm; fold change at 10 µM; 65,000 tested, under 10 active; compound absorbance at 340 nm, fold over control;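 active means at 10 µM dose, initial 340 nm absorbance at least 2 fold that of control wells; inactive means change under 2 fold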;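 further: initial absorbance extrapolated from kinetic A340 decline of NADH oxidation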
# MK inhibit = blocks S. pneumoniae mevalonate kinase; 65,000 compounds, 0.48% hits; inhibition, % at 10 µM; purified MK, PK/LDH-coupled NADH absorbance 340 nm;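 active means ranked among the strongest by inhibition in the single 10 µM screen, a fixed top-ranked set picked for dose follow-up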
# An asterisk follows results filed as active; i = inactive; / = not tested or not shown; + = active, no number; [ ] = dose if it differs, or a comment.
SMILES,DPM-DC inhibit,Spn PMK inh,Autofluor 339,NADH coupling,Abs 340nm,MK inhibit
COc1ccc2oc(-c3ccccc3)c(C(=O)N3CCOCC3)c2c1,/,9,2.1*,8%,1,6
CCOC(=O)c1c(CC(C)C)csc1NC=O,+,0,0.56,14%,1,0
CCOC(=O)c1cc2c(=O)n3cc(C)ccc3nc2n(Cc2cccnc2)c1=N,/,0,2.1*,2%,1,3
CCOc1ccc(-c2cc3nc(C4CCN(C(=O)OC(C)(C)C)CC4)c(C(=O)O)cn3n2)cc1,/,17,4.4*,9%,1.1,0
COC(=O)c1c(NC(=O)c2cccs2)sc2c1CCC(C)C2 (centres undefined),i,6,3.1*,5%,1.1,3
COC(=O)c1sc2ccccc2c1C(=O)OC,i,14,1.2,5%,1,1
CCOC(=O)CCc1c(C)nc2cc(-c3ccccc3OC)[nH]n2c1=O,i,4,1.5,8%,1.1,2
O=C(O)c1cc(NCc2cccs2)ccc1N1CCOCC1,i,4,2.4*,5%,1,9
Cc1ccc2oc(=O)c3cc(C(=O)N4CCN(c5ncccn5)CC4)sc3c2c1,/,17,2.1*,11%,1.1,5
CCOC(=O)c1ccccc1NC(=O)CSc1nnnn1C1CCCCC1,i,6,1.1,6%,1,11
CCOC(=O)c1cc(C(=O)OCC)c2cc(Br)ccc2n1,i,5,1.1,9%,1,14
CCOC(=O)C1CCN(S(=O)(=O)c2c(C)n[nH]c2C)CC1,i,10,1,7%,0.99,11
OCCCc1nc2n(n1)C(c1cccs1)C=C(c1ccccc1)N2 (centres undefined),/,9,2.1*,9%,1.1,9
CN=C1SC(CC(=O)Nc2cc(Cl)ccc2Cl)C(=O)N1C (centres undefined),i,8,1.1,6%,1.1,8
Cc1ccc(C2C(C#N)=C(N)Oc3nc(-c4ccccc4)[nH]c32)o1 (centres undefined),i,10,1.1,5%,1,6
COCCCNc1oc(-c2ccccc2OC)nc1C#N,/,14,3.9*,14%,1.1,13
CCOC(=O)N1CCC(NC(=O)CSc2cc(=O)n(C)c3ccccc23)CC1,+,42*,1.7,38%,1.1,35
CN(C(=O)c1cccc(C#N)c1)c1nnc(C2CCOC2)s1 (centres undefined),i,21,1,7%,1,0
Cn1c(=O)c2c(-c3ccccc3)n(C3CCCCC3)cc2n(C)c1=O,i,31*,1.4,17%,1,13
CCN(CC)C(=O)C1CCCN(Cc2ccc(OC)c(C)c2)C1 (centres undefined),i,0,1.1,17%,1.1,51*
Cc1cc(N2CCOCC2)nc2ccc(NC(=O)CCC(=O)N3CCCCC3)cc12,/,11,4.7*,7%,1,2
CC(CCc1ccccc1)NC(=O)c1ccncc1 (centres undefined),i,10,1.1,3%,1.1,0
N#Cc1nc(-c2cccs2)oc1N1CCN(c2ccccc2)CC1,/,7,3.7*,7%,1,6
CC(C)(C)c1cc(=O)n2c(C#N)c(C#N)nc2[nH]1,/,9,5*,7%,1.1,4
COc1ccc(-c2cn3c4c(sc3n2)CCCC4)cc1,i,6,1.1,4%,1,6
SMILES,DPM-DC inhibit,Spn PMK inh,Autofluor 339,NADH coupling,Abs 340nm,MK inhibit
Nc1nc(-c2ccco2)c(-c2ccco2)s1,i,16,1.1,6%,1.1,1
COc1cc(C2C(C#N)=C(C)NC3=C2C(=O)CC(C)(C)C3)cc(OC)c1O (centres undefined),+,0,1.1,12%,1.1,1
COc1ccc(-c2c3c(=O)n(C)c(=O)n(C)c3cn2-c2cc(OC)ccc2OC)cc1,/,12,3.7*,12%,1,11
Cc1ccc(CNC(=O)c2cc3c(=O)n4ccccc4nc3n(Cc3ccco3)c2=N)cc1,/,6,2.3*,7%,1,8
c1ccc2oc(-c3nn4c(Cn5cnc6ccccc65)nnc4s3)cc2c1,i,11,2.2*,9%,1.1,8
O=c1nc2c(-c3ccccc3F)n[nH]n2c2ccccc12,/,0,5.1*,1%,1,2
CN1CCN(CC#CCn2c3ccccc3c3ccccc32)CC1,i,5,1.1,4%,1,8
CC1=C(C(=O)OCC(C)C)C(c2cc3c(cc2Br)OCO3)NC(=O)N1C (centres undefined),i,12,1,3%,0.99,9
Cn1c(Cc2ccccc2)nnc1SCC(=O)Nc1ccccc1N1CCOCC1,i,1,1.1,2%,1,5
c1coc(-c2nc(-c3ccco3)c(-c3ccco3)nc2-c2ccco2)c1,/,16,2.2*,16%,1.1,16
Cc1ccc(CN(C)CCc2ccccn2)cc1,i,3,1.1,20%,1.1,56*
COc1ccc(-c2nnc(NC(=O)c3ccc(S(=O)(=O)N4CCc5ccccc5C4)cc3)o2)cc1,i,3,3.1*,9%,1.1,0
O=S(=O)(NC1CC2CCC1C2)c1ccc(Br)s1 (centres undefined),i,10,1.1,10%,1,10
CCOc1ccccc1CNc1ccc(N2CCOCC2)c(C(=O)O)c1,i,0,2.2*,5%,1,3
Nc1c(C(=O)NCCN2CCOCC2)c2nc3ccccc3nc2n1-c1cccc(F)c1,/,6,5.1*,9%,1.1,11
Cc1ccc(NC2=NCC(=O)N2Cc2ccc3c(c2)OCO3)cc1,i,3,1.1,2%,1,2
COc1cccc(/C(O)=C2/C(=O)C(=O)N(CCN3CCOCC3)C2c2cccs2)c1 (centres undefined),i,17,1.1,7%,1.1,3
Cc1cc(C)c2cc(CN(CCO)C(c3nnnn3Cc3ccc(F)cc3)C(C)C)c(=O)[nH]c2c1 (centres undefined),i,0,1.3,0%,1.1,0
COC(=O)C1=C(C)NC(C)=C(C(=O)OC)C1c1ccccc1OCc1c(C)no[n+]1[O-],i,4,1.4,4%,1,7
CNC(=O)c1[nH]cnc1C(=O)Nc1cccc(OC)c1,i,8,1.1,4%,1.1,4
CSc1nnnn1-c1ccc(C(=O)OCC(=O)N2CCOCC2)cc1,i,8,1.1,4%,1,4
c1ccc(N2CCOCC2)c(Nc2nc3ccccc3n3cnnc23)c1,i,8,1.2,4%,1.1,0
Cc1coc2cc3oc(=O)c4c(c3cc12)CCC4,+[may fluoresce],9,2.8*,4%,1,10
CCCCCOC(=O)CSc1nnc(-c2ccccc2)c(=O)[nH]1,i,13,1.1,4%,1,0
